In the library only some 7.3% were active in any assay of this set; here they are far more common.
VACV mCherry inh = qHTS for Stage-Specific Inhibitors of Vaccinia Orthopoxvirus: mCherry Reporter Primary qHTS; AID 720579, 2013; 310,000 compounds, 0.63% hits; Potency, µM (highest dose often 36.5 µM), inactives show at the top dose activity change, negative = inhibition, most hits filed as inhibitors; Vaccinia virus mCherry reporter infection, fluorescence; calls by dose curve; tested in A549 cells; also: potency is read from the fitted curve at half-maximal effect; nearly all actives have a fitted effect of over 35% in size
HCV inhibitor = qHTS Assay for Inhibitors of Hepatitis C Virus (HCV); Huh7.5.1 HCVcc-Cre infection, luciferase reporter, 44 h; Potency, µM (top dose mostly 41.8 µM), without a hit: at the top dose activity change, negative = inhibition, actives largely listed as inhibitors; 340,000 compounds, 3.4% hits; AID 651820, 2012; active = well fitted inhibition curve with a large enough effect; inconclusive = small, poorly fitted or top-dose-only effect, or another doubt; inactive = no such curve, though single readings can be large or run the other way; also: potency is read from the fitted curve at half-maximal effect
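1,000 cells/well; 4 h culture; + compound; + HCVcc-Cre (~0.5 moi); 44 h; luciferase substrate, RT 15 min; read 15 sec.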
FMDV antiviral = High Throughput Screening for Foot and Mouth Disease Virus Antivirals; 410,000 compounds, 1.2% hits; Potency, µM (highest dose often 57.9 µM), without a hit: top-dose activity change, negative = inhibition, hits mostly inhibitors; FMDV antiviral cell-based qHTS; calls by dose curve; tested in HEK293T cells; also: read-out not given here; potency is read from the fitted curve at half-maximal effect; nearly all actives have a fitted effect of over 45% in size
HCMV antiviral = qHTS Assay for inhibitors of the human cytomegalovirus (HCMV); HFF cells, HCMV-luciferase reporter, 72 h; stronger effect = lower value; activity change, negative = inhibition, % at 57.5 µM; 410,000 compounds, 4.5% hits; AID 1259415, 2018; in the data active = activity change below about -60%; inconclusive = no clear call, values can overlap the other calls; inactive = above about -39%
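Cell-based, HFFs, 1000 cells/well, 16 h 37C; cpds in DMSO + HCMV-luc, MOI 1 PFU/cell; 72 h 37C; OneGlo luminescence after 5 min RT; norm. to buffer vs Salinomycin 10uM.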
VACV Venus inh = qHTS for Stage-Specific Inhibitors of Vaccinia Orthopoxvirus: Venus Reporter Primary qHTS. Vaccinia virus Venus reporter expression, fluorescence. Potency, µM (series often up to 36.5 µM), for inactives: at the highest dose activity change, negative = inhibition, hits mostly inhibitors. 330,000 compounds, 0.46% hits. AID 720580, 2013; calls by dose curve; tested in A549 cells; also: potency is read from the fitted curve at half-maximal effect; nearly all actives have a fitted effect of over 30% in size
Active calls of the source: *; i = inactive; ? = inconclusive; · = no result shown; + = active, no number; [ ] = dose if it differs, or a comment. % is scaled to controls: 0 for no effect and ±100 for the full control effect.

SMILES	VACV mCherry inh	HCV inhibitor	FMDV antiviral	HCMV antiviral	VACV Venus inh
CN(C)CCNC(=O)C(=O)c1c(-c2ccccc2)cc2ccccn12	-9.4%	4.3%	-6.1%	-39.5	-8.8%
CCOCCCNCc1ccc(OC)c(OC)c1	-20.0%	11.8%	-8.7%	36.4	-11.9%
CCc1cc2c3c(c1)C1(C(=O)N3C(C)(C)C=C2C)C(C#N)=C(N)Oc2[nH]c(=O)[nH]c(=O)c21 (configuration not stated)	-11.6%	?	-29.9%	-74.8*	-5.3%
CNC(=O)CN(c1ccc(C23CC4CC(CC(C4)C2)C3)cc1)S(C)(=O)=O	-15.4%	3.9%	-20.5%	-60.4*	-8.7%
Cc1ccc(CNc2ncnc3ccc(-c4ccoc4C)cc23)o1	·	·	?	-29.6	·
Cc1cccc(C(=O)Nc2ccc(C(=O)OCc3cc(=O)n4nc(C5CC5)sc4n3)cc2)c1	?	·	14.1µM*	-9.5	?
COc1cc(C(=O)N/N=C/c2ccc(OC(=O)c3cccc(C)c3)cc2)ccc1O	-13.7%	-17.2%	35.5µM*	11.4	-10.6%
Cc1ccc2[nH]cc(/C=C/c3cc[n+](C)cc3)c2c1	?	?	-10.8%	-100.0*	51.5%
O=C(Nc1cccc(C(=O)OCc2cc(=O)n3c4c(sc3n2)CCCC4)c1)c1ccccc1	-9.3%	·	-7.7%	0.6	-10.4%
Brc1ccc(-c2csc(/N=C/N3CCCC3)n2)cc1	-15.0%	11.2µM*	-21.7%	-23.2	-27.0%
Cn1cc(S(=O)(=O)N2CCc3ccccc32)cc1C(=O)NC(C)(C)C	i	?	?	-78.6*	-10.0%
Cn1cnc(S(=O)(=O)N2CCC(C(=O)Nc3ccc(C#N)cc3)CC2)c1	-7.4%	·	-12.9%	11.8	-1.8%
CCN(CC)S(=O)(=O)c1ccc(N2CCOCC2)c(NC(=O)c2ccccc2F)c1	i	-25.3%	-2.6%	-64.6*	4.7%
CC1(C(=O)Nc2cccc3ccccc23)CCN1C(=O)C1(c2ccccc2)CCCC1 (configuration not stated)	2.2%	·	-22.5%	-13.6	-13.3%
Cc1ccc(NC(=O)CCCCCN2C(=O)[C@@H]3Cc4ccccc4CN3C2=O)c(Cl)c1	·	12.6µM*	?	30.0	·
COc1ccc(-c2cc(NC=O)c3ncc(-c4cccc(C(C)=O)c4)n3c2)cc1	12.6µM*	·	-4.5%	18.4	?
N#CC(C#N)=C/C(C#N)=C(/N)N1CCN(c2ccc(Cl)cc2)CC1	·	10.6%	17.8µM*	-16.0	·
COc1cc2c(cc1OC)C(c1cc(Br)ccc1F)N(C(=O)CCl)CC2 (configuration not stated)	?	?	28.2µM*	-92.8*	?
Cc1ccc(C(=O)COC(=O)CCN2C(=O)C3C4C=CC(C5CC45)C3C2=O)cc1 (configuration not stated)	-5.3%	33.5%	-18.0%	?	-22.6%
COc1ccccc1CNC(=O)C1CCCN(C(=O)c2cnn(-c3ccc(F)cc3)c2-n2cccc2)C1 (configuration not stated)	-8.8%	·	-21.1%	11.9	-4.3%
O=C(Nc1ccc(-c2csc(Nc3cccc(C(F)(F)F)c3)n2)cc1)c1ccccc1	?	?	?	-83.0*	?
CN(C)c1ccc(C2=Cc3ccccc3C2)cc1	-3.1%	·	·	·	-6.0%
Cc1nn(C)c(C)c1S(=O)(=O)N1CCC(C(=O)NCCC2=CCCCC2)CC1	6.4%	-10.5%	-10.7%	?	-10.3%
Cc1cccc(CN(CC(=O)N/N=C/c2ccco2)S(=O)(=O)c2ccc(Cl)cc2)c1	·	-15.0%	0.0%	-33.3	-25.3%
CCOc1ccc(N(C(=O)CC(C)C)S(=O)(=O)c2ccc3c(c2)oc(=O)n3C)cc1	-26.1%	·	-14.9%	2.0	-18.8%
SMILES	VACV mCherry inh	HCV inhibitor	FMDV antiviral	HCMV antiviral	VACV Venus inh
CCCCn1nnc(NC(=S)NC(=O)c2ccc(-c3cccc(Cl)c3Cl)o2)n1	?	-7.1%	?	·	0.112µM*
O=C(Nc1ccc(Br)cc1)c1cccc(N2C(=O)C3C4CCC(C4)C3C2=O)c1 (configuration not stated)	-26.1%	25.1µM*	39.8µM*	-81.3*	-24.5%
C=CCn1c(O)c(N=NC(=S)Nc2ccc(OC)cc2)c2ccccc21	-28.8%	?	-13.5%	-71.6*	-29.9%
CC(C)(C)C(=O)Cn1c(=N)n(Cc2ccccc2)c2ccccc21	8.91µM*	?	-23.8%	-16.9	?
CCOC(=O)c1c(NC(=O)CSc2nnc(-c3c[nH]c4ccccc34)n2CCOC)sc2c1CCCCC2	?	6.31µM*	?	-66.7*	?
N#CC(c1c(Cl)cccc1N1CCCCC1)N1CCCCC1 (configuration not stated)	·	·	·	12.6	·
O=CC1=C(c2ccccc2)Oc2ccccc2O1	?	-20.0%	?	-94.3*	-18.8%
CN(CC(=O)Nc1ccccc1Br)C(=O)c1ccc(-c2ccc(Cl)cc2)o1	i	·	-14.4%	8.7	-27.3%
Cc1cc(-c2csc(N)n2)c(C)n1CCC(C)C	·	-2.4%	22.4µM*	?	4.3%
COc1ccc(CSc2nnnn2-c2ccc(C(N)=O)cc2)cc1[N+](=O)[O-]	·	-1.5%	-21.2%	37.9	·
OCCN1CCOCCOc2ccccc2OCCOCC1	·	5.2%	0.6%	-16.0	·
CCCn1nc(NC(C)=O)c2cc3cccc(C)c3nc21	·	11.2µM*	-22.1%	-11.2	·
CCOc1ccccc1NC(=O)c1c(NC(=O)c2cccc(C)c2)sc2c1CCCC2	-13.2%	·	-9.7%	-85.0*	-0.9%
O=C(NCC1CCS(=O)(=O)C1)Oc1ccccc1 (configuration not stated)	·	0.6%	-12.0%	-95.4*	·
C=CCn1c(O)c(N=NC(=O)OCC)c2ccccc21	-27.8%	-3.9%	-22.3%	-64.3*	-12.4%
COc1ccc(C(C(=O)NC2CCCC2)n2c(CSCCOc3ccccc3)nc3ccccc32)cc1 (configuration not stated)	-23.4%	·	?	?	-6.6%
O=C(c1ccc(COc2ccc(F)cc2)o1)n1cc(Br)cn1	·	13.5%	11.8%	77.3	·
CCCCOc1ccc(C(=O)Nc2onc3c2CCCC3)cc1	-10.9%	·	-2.3%	99.2	-4.0%
Cc1ccc(NC(=O)c2ccc(N/N=C/c3cccc(O)c3)c([N+](=O)[O-])c2)cc1	i	?	0.0%	-87.3*	?
CN1CCc2cc3c(cc2[C@@H]1[C@@H]1C(=O)Oc2c1ccc1c2OCO1)OCO3	·	·	-11.4%	·	·
COc1cccc(-c2cc(NC=O)c3ncc(-c4ccc(C(C)=O)cc4)n3c2)c1	-24.3%	·	-17.2%	-64.4*	?

Screens (PubChem BioAssay)
